Only a selection was taken, and hits are over-represented in it overall.
Pf apPOL block = Pf-apPOL DNA polymerase inhibition. Recombinant Pf-apPOL, molecular beacon fluorescence, 1.5 h. 210,000 compounds, 0.25% hits. inhibition, % at 10 µM
mHTT-CaM PPI inh = mHTT-calmodulin interaction abrogation. P42858. AlphaScreen His-mHTT/GST-CaM binding, luminescence. inhibition, % at 15 µM. 190,000 compounds, 3.6% hits;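 note: 0% = both proteins with DMSO and 100% = one protein alone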
Active calls of the source: *; nt = not tested or not shown; ! = not active in a repeat. Cut-off read from the data, not from the text of the source: active = inhibition above about 50%; inactive = the rest.

SMILES | Pf apPOL block | mHTT-CaM PPI inh
CN(C)/C=C/c1c(C=O)c2cc([N+](=O)[O-])ccc2n1Cc1ccccc1 | -56 | 100*
NCCc1csc2c1CCCC2 | nt | 65*
O=Cc1cn(Cc2ccc([N+](=O)[O-])cc2)c2ccccc12 | -1 | 21
COc1ccc2c(c1)C1(CCN(C(=O)c3ccccc3OC)C1)C(=O)N2C (stereo not given) | -2 | 8
O=[N+]([O-])c1ccc(N2CCNCC2)cc1NCCO | -2 | 0
Cc1nccc2c1[nH]c1ccccc12 | 11 | nt
CCC(=O)N1N=C2C3CCN(CC3)C2C1c1cc(C)cc(C)c1 (stereo not given) | -6 | -1
C/C=C(\C)CN(C)CCc1ccc(OC)c(OC)c1 | -3 | -7
CC12CN3CC(C)(CN(C1)C3c1ccncc1)C2=O (stereo not given) | -5 | 2
O=C(CN1C(=O)CN=C(c2ccccc2)c2cc(Cl)ccc21)Nc1cccc(C(F)(F)F)c1 | -14 | 82*
CN1CCc2[nH]c(=S)c(C#N)cc2C1 | nt | 23
Cc1ccc(CN2CCN(Cc3ccccc3)CC2)cc1 | -11 | 1
COc1ccc(N2CCN(Cc3ccc(F)cc3)CC2)cc1 | 0 | 22
Cc1nc2cc(C(=O)N3CCC4(CC3)OCCO4)ccc2n1-c1ccc(Br)cc1 | -1 | 57*
COc1cccc(-n2c(/C=C/c3ccc(O)c(O)c3)nc3ccccc3c2=O)c1 | -4 | 70*
Clc1cccc(C2C=C(c3cccnc3)Nc3nnnn32)c1 (stereo not given) | -7 | 5
COc1cc(Br)cc(/C=C/[N+](=O)[O-])c1O | -1 | 72*
CC1N=C(c2ccccc2)c2ccccc2N(CC(=O)Nc2ccc(F)c(Cl)c2)C1=O (stereo not given) | -19 | 66*
Nc1nc2ccccc2c(-c2cccc3ccccc23)c1CN1CC1 | nt | 98*
CN(C)c1ccc([N+](=O)[O-])c2cccnc12 | nt | 14
NCCc1cc(O)c(O)cc1O | nt | 31
COc1cccc2cc(C(=O)N3CC4CC(C3)c3cccc(=O)n3C4)c(=O)oc12 (stereo not given) | 0 | -2
COc1ccccc1CCNCc1ccc2c(c1)OCO2 | -10 | 1
Cc1ccc(OCC(=O)N2CCN(CC(F)(F)F)CC2)cc1 | -2 | -19
CN(C)C(=O)Oc1ccc2c(c1)OC(=CC=Cc1ccccc1)C2=O | -4 | 59*!
SMILES | Pf apPOL block | mHTT-CaM PPI inh
O=c1c2ccccc2nc(/C=C/c2cccc([N+](=O)[O-])c2)n1-c1ccccn1 | 91*! | 2
COc1ccc(-n2c(/C=C/c3ccc(O)c(OC)c3)nc3ccccc3c2=O)cc1 | -4 | 10
NCC1(c2ccc3c(c2)OCCO3)CCOCC1 | 106* | -8
CC1CN(c2ccc(C(F)(F)F)cc2[N+](=O)[O-])CC(C)N1 (stereo not given) | 2 | -3
COc1cc(CNCCc2ccccc2F)c([N+](=O)[O-])cc1OC | 0 | 29
COc1ccc(-n2c(C)nc3cc(C(=O)N4CCC5(CC4)OCCO5)ccc32)cc1 | -4 | 1
O=C(Cc1ccc(F)cc1)N1CC2CC(C1)c1cccc(=O)n1C2 (stereo not given) | -5 | -8
Nc1cc(C(=O)Nc2ccncc2)ccc1N1CC2CC(C1)c1cccc(=O)n1C2 (stereo not given) | -5 | 6
CC12CCC(O)CC1CCC1C2CCC2(C)C(O)C(=Cc3ccc(C(F)(F)F)cc3)CC12 (stereo not given) | -5 | -4
CCc1ccc(C(=O)CCN(C)C)cc1 | -2 | 2
CC1N=C(c2ccccc2)c2ccccc2N(CC(=O)NCc2ccco2)C1=O (stereo not given) | -15 | 1
CC1N=C(c2ccccc2)c2ccccc2N(CC(=O)Nc2ccc(N(C)C)cc2)C1=O (stereo not given) | -24 | 35
COc1ccc(Cl)cc1/C=C/[N+](=O)[O-] | -11 | 19
CC(=O)[C@@H]1[C@@H]2NC(=O)N[C@@]1(C)Oc1ccccc12 | nt | 0
Cc1cccc(CC(=O)N2CCCN(C3CCN(Cc4ccc(F)cc4)C3=O)CC2)c1 (stereo not given) | 1 | 86*
Cc1ccc(NC(=O)c2nc(C)n(C3CCN(C)CC3)c2C)cc1 | -8 | 4
COc1ccc2c(c1)C1(CCN(S(=O)(=O)c3c(C)noc3C)C1)C(=O)N2C (stereo not given) | 7 | 0
COc1cc(OC)c(OC)cc1CNCCc1cccc(Cl)c1 | -2 | 2
CCCc1[nH]nc2c1C1(CN3CCC1CC3)C(C#N)=C(N)O2 (stereo not given) | nt | 28
O=C(Cn1cnc([N+](=O)[O-])n1)Nc1ccc(Cl)cc1C(=O)c1ccccc1 | 17 | 12
O=C(CN1CCOCC1)Nc1ccc(Cl)cc1C(=O)c1ccccc1 | 74* | -3
CCCCn1c(=O)c(C(=O)Nc2cc([N+](=O)[O-])ccc2O)c(O)c2ccccc21 | -3 | 5
Cc1cccc(-n2c(/C=C/c3cccnc3)nc3ccccc3c2=O)c1 | -9 | 100*
COc1cc(CN2CCN(c3ccccc3F)CC2)cc(I)c1O | 2 | 11
Cc1cc(N2CCN(C)CC2)c2[nH]c3ccccc3c2c1 | 12 | 79*
COc1ccc(C2(CN)CCOCC2)cc1OC | -7 | -2
COc1ccc(N2CCN(Cc3cccc(Cl)c3Cl)CC2)cc1 | 5 | 56*
CN(C)CCC(=O)c1ccc(Cl)c(Cl)c1 | -2 | 100*

Screening data: PubChem BioAssay, University of Kansas High Throughput Screening Laboratory
